Compound activity (PubChem BioAssay)
Lamin A splicing: modulators of lamin A splicing. HeLa LMNA splicing GFP/RFP minigene ratio, 48 h. Potency, µM (doses to about 46.1 µM), for inactives: at the highest dose ratio change, negative = inhibition, hits mostly inhibitors. 0.01% of 200,000 active; active = well fitted inhibition curve with a large enough effect in the signal ratio, with a control signal flat, not every such curve was filed as active; inconclusive = small, poorly fitted or top-dose-only effect, or effect the other way, or a change in a side signal; the % refers to the signal ratio; note: potency is the fitted concentration of half-maximal effect
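Read-out is the ratio of GFP to DsRed2 object intensity, acquired by 488 nm laser-scanning cytometry on HeLa lamin A-EGFP minigene reporter cells. Compound incubation 48 hrs at 37 °C in Opti-MEM with 2% FBS; DMSO 0.5% final.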
Luc counter: Kinase-Glo luciferase inhibition (counter-screen) | Q27757 | Kinase-Glo luciferase, ATP luminescence, 8 min | Potency, µM (series often up to 38.3 µM), for inactives: at the top dose activity change, negative = inhibition, usual class: inhibitors | 0.28% of 200,000 active | AID 1379; active = well fitted inhibition curve with a large enough effect; inconclusive = small, poorly fitted or top-dose-only effect; note: potency is the fitted concentration of half-maximal effect; nearly all actives have a fitted effect of over 60% in size
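Compound is pinned into ATP-containing buffer (10 uM ATP, imidazole pH 7.2, 7 mM MgCl2). Kinase-Glo luciferase reagent is then added. Light output is recorded following an 8-min room-temperature incubation.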
PNC inhibitor: blocks assembly of the perinucleolar compartment; activity change (PNC), negative = inhibition, % at 10 µM; AID 2417; PC3M PTB-GFP, PNC prevalence imaging, 16 h; active compounds read low; 3.1% of 140,000 active;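 active = readout at or below -70, meaning at least 70% loss of cells showing the perinucleolar compartment, a nuclear body marking cancer cells; inconclusive = readout between -30 and a set limit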;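 note: plate controls were DMSO wells for no effect and camptothecin positive control wells for full effect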
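Read-out is percentage of cells bearing a perinucleolar compartment, from automated 20x imaging of fixed, Hoechst-stained PC3M PTB-GFP cells. Cells were seeded 4 h, then exposed 16 h to compound (23 nl of library stock) in duplicate plates.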
ALDH1A1 inh: inhibitors of human aldehyde dehydrogenase 1A1; P00352; 7.3% of 220,000 active; Potency, µM (titrated, usually from 75.3 µM), without a hit: at the highest dose activity, negative = inhibition, hits mostly inhibitors; Purified ALDH1A1, NADH fluorescence, propionaldehyde substrate; AID 1030;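 note: potency is the fitted concentration of half-maximal effect; plate controls were no enzyme wells and a reference inhibitor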
HPGD inh: blocks human HPGD enzyme activity | P15428 | purified HPGD, NADH fluorescence kinetic, PGE2 substrate | Potency, µM, inactives show at the highest dose activity change, negative = inhibition, hits mostly inhibitors | 4.3% of 150,000 active; note: potency is the fitted concentration of half-maximal effect
Target sequence (P15428 whole entry, looked up): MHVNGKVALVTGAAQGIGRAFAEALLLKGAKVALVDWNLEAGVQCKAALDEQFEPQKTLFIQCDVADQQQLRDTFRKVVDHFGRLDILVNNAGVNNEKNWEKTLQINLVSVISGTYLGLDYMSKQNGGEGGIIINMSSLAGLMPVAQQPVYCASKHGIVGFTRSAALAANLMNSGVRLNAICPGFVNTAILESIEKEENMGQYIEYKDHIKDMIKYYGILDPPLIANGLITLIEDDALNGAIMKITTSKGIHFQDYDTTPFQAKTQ
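NADH formation kinetics: reaction with 30 uM PGE2 and 1 mM NAD+ (final), 20 nM enzyme, Tris-HCl pH 8 with Tween 20, after 15 min compound preincubation at room temperature. Fluorescence change, last versus first of five reads.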
* = called active by the depositor; ? = inconclusive; . = no result shown; [ ] = dose if it differs, or a comment. The list is not random: actives were taken first. Their share in the collection is about 10%. Unless noted, calls come from the whole dose curve; as a rule, active = well fitted inhibition curve with a large enough effect (not every such curve was filed as active); inconclusive = small, poorly fitted or top-dose-only effect, or another doubt; inactive = no such curve, though single readings can be large or run the other way. Unless noted, % is set by controls: 0 for no effect and ±100 for the full control effect.

SMILES	Lamin A splicing	Luc counter	PNC inhibitor	ALDH1A1 inh	HPGD inh
COc1cccc(C(=O)Nc2ccc(C(=O)OCc3cc(=O)n4cc(C)sc4n3)cc2)c1	5%[46 µM]	.	.	.	.
CCSc1nnc(NC(=O)c2ccc3ccccc3n2)s1	?	3%	8	?	-24%
COCc1[nH]nc2c1C(c1cc(OC)c(O)c(OC)c1)C(C#N)=C(N)O2 (centres undefined)	0%	-7%	-12	?	-22%
O=C(c1cccs1)c1ccc(-c2cccs2)s1	?	7.9µM*	-2	?	?
CN(C)CCNc1oc(COc2ccc(Cl)cc2Cl)nc1C#N	11%	-3%	37	0%	-10%
O=C(Nc1nn[nH]n1)c1nc(-c2ccccc2)cc(=O)[nH]1	.	-1%[7.66 µM]	.	-14%[13.5 µM]	-6%
O=C(OCc1nnc(-c2ccccc2)o1)c1cc(S(=O)(=O)N2CCOCC2)c(Cl)cc1Cl	4%	-3%	?	4%	7.9µM*
CCOC(=O)c1ccc(NC(=S)N2CCN(CCN=CC3=C(O)CC(C)(C)CC3=O)CC2)cc1	?	1%	.	0.5µM*	.
CS(=O)(=O)N(CC(=O)Nc1ccccc1C(=O)N1CCCC1)c1cccc([N+](=O)[O-])c1	-14%[46 µM]	0%	.	16µM*	.
Cc1sc2nc(-c3ccccc3)[nH]c(=O)c2c1-c1ccccc1	16%	-5%	71	?	?
CN1CCN(c2ncc3nc(-c4cccc(C#N)c4)c(=O)n(C)c3n2)CC1	-17%	.	.	?	.
COC(=O)[C@@]1(Cc2ccc(OC)cc2)[C@H]2c3cc(C(=O)N4CCCC4)n(CCF)c3C[C@H]2CN1C(=O)c1ccccc1	.	-2%	.	5%	-7%
COc1ccccc1CNc1ncncc1-c1ccc(C(=O)N(C)C)cc1	9%	.	.	-9%	.
O=C(CSc1nc2ccccc2nc1Cc1ccc(Cl)cc1)N1CCc2ccccc21	-4%[46 µM]	.	.	.	.
O=C(COC(=O)c1ccc(S(=O)(=O)N2CCCCC2)cc1)NCc1ccco1	-9%[46 µM]	2%	.	-6%	.
COc1ccccc1-c1cc(C(F)(F)F)nc(S(=O)(=O)CCCC(=O)N2CCOCC2)n1	?	1%	24	-11%	14µM*
CSc1nc2nc3c(cc2c(=O)n1-c1cccc(C)c1)COC(C)(C)C3	.	.	.	3.5µM*	.
O=C(CSCC(=O)N1CCCCC1)Nc1nc(-c2ccc(Cl)s2)cs1	-9%	0%	8	25µM*	?
CC1C/C(=C/c2ccccn2)C(=O)/C(=C/c2ccccn2)C1 (centres undefined)	.	0%	.	-10%	.
CCNC(=S)NNC(=O)c1ccncc1	.	-1%	.	-1%	.
CC(=O)c1cnc2cc(C)nn2c1C	6%	-1%	9	0%	-9%
CC1(C)Cc2nc3sc4c(=O)[nH]cnc4c3cc2CS1	-4%	4%	-15	14µM*	?
CCOC(=O)C1CCN(c2c(NCc3ccc(C(=O)NCCC(C)C)cc3)c(=O)c2=O)CC1	6%	-5%	54	-12%	3.5µM*
CCOc1ccc(/C=C/C(=O)c2cccs2)cc1	.	14µM*	.	?	?
CC(C)CC(=O)Nc1nnn(C)n1	1%	-1%	1	8%	-11%
SMILES	Lamin A splicing	Luc counter	PNC inhibitor	ALDH1A1 inh	HPGD inh
O=S(=O)(Nc1ccc(S(=O)(=O)N2CCCCC2)cc1)c1ccc(Br)s1	-16%	2%	4	1.4µM*	7%
COc1ccc(S(=O)(=O)Nc2ccc(N3CCOCC3)cc2)cc1[N+](=O)[O-]	.	-3%	.	13µM*	.
Nc1ccc2nc(-c3ccccc3)sc2c1	?	7.9µM*	?	?	?
CCOC(=O)N1CCC(NC(=O)c2ccc(CS(=O)(=O)c3ccccc3C)o2)CC1	-18%	0%	-8	11µM*	-18%
O=C(CC1CCCCC1)NCC1CCCO1 (centres undefined)	2%	1%	1	-3%	14µM*
COc1ccc(C(=O)N/N=c2\oc3ccccc3cc2C(=O)NCc2ccccc2)cc1	-2%	0%	31	11µM*	-5%
O=C(CN1CCOCC1)N/N=C/c1ccc(-c2cccc(Cl)c2Cl)o1	.	.	.	-11%	.
CCn1ccc2cc(S(=O)(=O)N3CCC(C(=O)NCc4ccc(OC)cc4)CC3)ccc21	-13%[46 µM]	.	.	.	.
CNC1CCC(c2ccc(Cl)c(Cl)c2)c2ccccc21 (centres undefined)	.	-3%	.	-6%	1%
CCOC(=O)c1cc(=O)[nH]c2ccccc12	15%[46 µM]	-1%	.	0%	.
CSc1ccccc1NC(=O)Cn1c(-c2cscn2)nc2ccccc21	8%	7%	-24	-6%	-11%
COc1ccc(N2CCN(c3nc(Nc4ccc(F)cc4)nc(OC)n3)CC2)cc1	-2%	0%	16	-1%	-8%
CCc1ccc(NC(=S)Nc2cc(C(=O)O)ccc2N2CC3CC(C2)c2cccc(=O)n2C3)cc1 (centres undefined)	8%[9.22 µM]	1%	.	18µM*	.
O=C1c2oc3ccccc3c(=O)c2C(c2cccnc2)N1Cc1ccco1 (centres undefined)	4%	3%	-6	14µM*	-1%
Cc1ccc(/C([O-])=C(/C(=S)Nc2ccc(SC(F)F)cc2)[n+]2ccccc2)cc1[N+](=O)[O-]	-5%[46 µM]	-4%	.	4.5µM*	.
S=c1[nH]nc(COc2ccccc2)n1Cc1ccccc1	?	-3%	51	11µM*	?
O=CN1CC(=O)N(c2ccccc2)c2c([nH]c3ccccc23)C1	10%[0.0737 µM]	-3%	-11	?	22µM*
c1cc(-c2cccs2)nc(-c2cccs2)c1	2%	-6%	?	?	?
COC(=O)c1sccc1NC(=O)CN(C)NS(=O)(=O)c1ccc([N+](=O)[O-])cc1	10%	1%	72	1.6µM*	-18%
O=C(O)/C=C/c1cn(-c2ncc(C(F)(F)F)cc2Cl)c2ccccc12	13%	-5%	?	-15%	2µM*
COc1ccc(C(=O)C2CCCN(C(=O)c3cccs3)C2)cc1F (centres undefined)	12%[46 µM]	-2%	.	?	.
CCCNC(=O)CNC(=S)N(Cc1ccccc1F)C1CCCCC1	1%[46 µM]	0%	.	10µM*	.
CCOC(=O)c1cnc(SCc2cccc(C)c2)nc1N	?	-1%	?	25µM*	?
COc1cc(NC(=O)c2cnc3c(-c4ccc(F)cc4)c(C)nn3c2C)cc(OC)c1	13%[46 µM]	.	.	.	.
COc1ccc(C(=O)/C=C/c2ccc(OC)c(COc3ccccc3F)c2)cc1	-21%	2%	?	2.5µM*	-25%
CCCC(C)NC(=O)c1ccc(-c2ccccc2)cc1 (centres undefined)	.	.	.	10%	.
